# Results taken from paper PMC11006913.
# Residue numbers refer to the chain shown, from its start.
# Experiments:
# Assay in all cases: PBM; 200 nM protein, PBS
# Conditions in all cases: dsDNA, one strand shown
# HOXB9 [1] = biological target: HOXB9 (Homo sapiens, UniProt P17482 171-250, T197M)
# HOXC9 [2] = biological target: HOXC9 (Homo sapiens, UniProt P31274 178-260, K195R)
# HOXC10 [3] = biological target: HOXC10 (Homo sapiens, UniProt Q9NYD6 254-340)
# HOXB9 [4] = biological target: HOXB9 (Homo sapiens, UniProt P17482 171-250)
# Chain of HOXB9 (Homo sapiens, UniProt P17482 171-250) (P17482 171-250): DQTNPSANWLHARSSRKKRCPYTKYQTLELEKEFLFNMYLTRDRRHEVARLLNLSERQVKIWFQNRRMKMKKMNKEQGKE
# HOXC9 [5] = biological target: HOXC9 (Homo sapiens, UniProt P31274 178-260)
# Chain of HOXC9 (Homo sapiens, UniProt P31274 178-260) (P31274 178-260): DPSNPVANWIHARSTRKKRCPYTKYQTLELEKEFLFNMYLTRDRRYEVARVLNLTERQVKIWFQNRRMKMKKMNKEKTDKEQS
# HOXC9 [6] = biological target: HOXC9 (Homo sapiens, UniProt P31274 178-260, R193K)
# Chain of HOXC9 (Homo sapiens, UniProt P31274 178-260, R193K) (P31274 178-260 R193K): as the sequence (P31274 178-260) above, with R16K counted along it
# HOXC10 [7] = biological target: HOXC10 (Homo sapiens, UniProt Q9NYD6 254-340, K271E)
# Chain of HOXC10 (Homo sapiens, UniProt Q9NYD6 254-340, K271E) (Q9NYD6 254-340 K271E): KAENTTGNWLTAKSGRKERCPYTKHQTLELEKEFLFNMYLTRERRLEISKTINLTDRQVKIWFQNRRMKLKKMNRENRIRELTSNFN
# HOXD13 [8] = biological target: HOXD13 (Homo sapiens, UniProt P35453 263-343, T313A)
# Chain of HOXD13 (Homo sapiens, UniProt P35453 263-343, T313A) (P35453 263-343 T313A): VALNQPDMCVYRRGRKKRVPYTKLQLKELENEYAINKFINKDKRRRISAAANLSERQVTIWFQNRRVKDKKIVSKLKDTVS
# HOXB9 [9] = biological target: HOXB9 (Homo sapiens, UniProt P17482 171-250, R186Q)
# Chain of HOXB9 (Homo sapiens, UniProt P17482 171-250, R186Q) (P17482 171-250 R186Q): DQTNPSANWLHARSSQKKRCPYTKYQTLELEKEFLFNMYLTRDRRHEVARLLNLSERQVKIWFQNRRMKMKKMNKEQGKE
# HOXC9 [10] = biological target: HOXC9 (Homo sapiens, UniProt P31274 178-260, R222W)
# Chain of HOXC9 (Homo sapiens, UniProt P31274 178-260, R222W) (P31274 178-260 R222W): as the sequence (P31274 178-260) above, with R45W counted along it
# PRRX1 [11] = biological target: PRRX1 (Homo sapiens, UniProt P54821 80-166, F113S)
# Chain of PRRX1 (Homo sapiens, UniProt P54821 80-166, F113S) (P54821 80-166 F113S): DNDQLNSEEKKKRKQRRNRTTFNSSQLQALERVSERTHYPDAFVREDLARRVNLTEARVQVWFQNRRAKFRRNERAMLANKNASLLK
# PRRX1 [12] = biological target: PRRX1 (Homo sapiens, UniProt P54821 80-166)
# Chain of PRRX1 (Homo sapiens, UniProt P54821 80-166) (P54821 80-166): as the sequence (P54821 80-166 F113S) above, with S34F counted along it
# ALX3 [13] = biological target: ALX3 (Homo sapiens, UniProt O95076 139-225, N203Q)
# Chain of ALX3 (Homo sapiens, UniProt O95076 139-225, N203Q) (O95076 139-225 N203Q): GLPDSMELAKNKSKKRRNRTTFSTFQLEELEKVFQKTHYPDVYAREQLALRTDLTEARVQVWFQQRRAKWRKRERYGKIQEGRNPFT
# PAX4 [14] = biological target: T1, PAX4 (Homo sapiens, UniProt O43316 9-242, R200K)
# T1 sequence: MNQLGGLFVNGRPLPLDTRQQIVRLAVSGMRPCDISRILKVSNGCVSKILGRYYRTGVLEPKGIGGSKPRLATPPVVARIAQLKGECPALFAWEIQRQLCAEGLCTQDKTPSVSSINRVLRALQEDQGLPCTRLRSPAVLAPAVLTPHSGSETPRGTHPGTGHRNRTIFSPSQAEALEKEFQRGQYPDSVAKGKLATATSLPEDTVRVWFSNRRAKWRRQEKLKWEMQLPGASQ
# HOXD13 [15] = biological target: HOXD13 (Homo sapiens, UniProt P35453 263-343)
# Chain of HOXD13 (Homo sapiens, UniProt P35453 263-343) (P35453 263-343): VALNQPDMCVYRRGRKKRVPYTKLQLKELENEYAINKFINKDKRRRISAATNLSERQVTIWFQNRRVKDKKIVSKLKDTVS
# PAX4 [16] = biological target: T2, PAX4 (Homo sapiens, UniProt O43316 9-242, F177Y)
# T2 sequence: T1 sequence with F169Y, K192R
# ALX3 [17] = biological target: ALX3 (Homo sapiens, UniProt O95076 139-225, L168V)
# Chain of ALX3 (Homo sapiens, UniProt O95076 139-225, L168V) (O95076 139-225 L168V): as the sequence (O95076 139-225 N203Q) above, with L30V, Q65N counted along it
# ALX3 [18] = biological target: ALX3 (Homo sapiens, UniProt O95076 139-225, N203S)
# Chain of ALX3 (Homo sapiens, UniProt O95076 139-225, N203S) (O95076 139-225 N203S): as the sequence (O95076 139-225 N203Q) above, with Q65S counted along it
# Chain of HOXB9 (Homo sapiens, UniProt P17482 171-250, T197M) (P17482 171-250 T197M): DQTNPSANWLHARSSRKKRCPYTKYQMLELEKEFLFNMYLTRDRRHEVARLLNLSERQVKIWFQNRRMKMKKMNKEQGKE
# Chain of HOXC9 (Homo sapiens, UniProt P31274 178-260, K195R) (P31274 178-260 K195R): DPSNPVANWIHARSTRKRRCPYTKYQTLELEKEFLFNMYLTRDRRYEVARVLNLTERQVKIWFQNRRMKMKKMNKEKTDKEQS
# Chain of HOXC10 (Homo sapiens, UniProt Q9NYD6 254-340) (Q9NYD6 254-340): as the sequence (Q9NYD6 254-340 K271E) above, with E18K counted along it
sequence,measurement,setting,value
GTCATTAA,binding signal,HOXB9 [1],"10.4 upbm affinity estimate (log intensity, higher = more binding, comparable within an allelic series)"
same,binding signal,HOXC9 [2],"13.1 upbm affinity estimate (log intensity, higher = more binding, comparable within an allelic series)"
same,binding signal,HOXC10 [3],"12.6 upbm affinity estimate (log intensity, higher = more binding, comparable within an allelic series)"
same,binding signal,HOXB9 [4],"12.5 upbm affinity estimate (log intensity, higher = more binding, comparable within an allelic series)"
same,binding signal,HOXC9 [5],"13.2 upbm affinity estimate (log intensity, higher = more binding, comparable within an allelic series)"
same,binding signal,HOXC9 [6],"13.1 upbm affinity estimate (log intensity, higher = more binding, comparable within an allelic series)"
same,binding signal,HOXC10 [7],"12.8 upbm affinity estimate (log intensity, higher = more binding, comparable within an allelic series)"
same,binding signal,HOXD13 [8],"11.6 upbm affinity estimate (log intensity, higher = more binding, comparable within an allelic series)"
same,binding signal,HOXB9 [9],"12.2 upbm affinity estimate (log intensity, higher = more binding, comparable within an allelic series)"
same,binding signal,HOXC9 [10],"11 upbm affinity estimate (log intensity, higher = more binding, comparable within an allelic series)"
AGTCATTA,binding signal,PRRX1 [11],"10.4 upbm affinity estimate (log intensity, higher = more binding, comparable within an allelic series)"
same,binding signal,PRRX1 [12],"12.7 upbm affinity estimate (log intensity, higher = more binding, comparable within an allelic series)"
GGTCATTA,binding signal,HOXB9 [1],"10 upbm affinity estimate (log intensity, higher = more binding, comparable within an allelic series)"
same,binding signal,HOXC10 [7],"12 upbm affinity estimate (log intensity, higher = more binding, comparable within an allelic series)"
ATTATTAA,binding signal,HOXB9 [1],"10 upbm affinity estimate (log intensity, higher = more binding, comparable within an allelic series)"
same,binding signal,PRRX1 [11],"11 upbm affinity estimate (log intensity, higher = more binding, comparable within an allelic series)"
same,binding signal,ALX3 [13],"8.56 upbm affinity estimate (log intensity, higher = more binding, comparable within an allelic series)"
same,binding signal,PRRX1 [12],"13.2 upbm affinity estimate (log intensity, higher = more binding, comparable within an allelic series)"
TATTAATA,binding signal,HOXB9 [1],"10.1 upbm affinity estimate (log intensity, higher = more binding, comparable within an allelic series)"
same,binding signal,HOXC9 [2],"12.6 upbm affinity estimate (log intensity, higher = more binding, comparable within an allelic series)"
same,binding signal,PAX4 [14],"11.7 upbm affinity estimate (log intensity, higher = more binding, comparable within an allelic series)"
same,binding signal,ALX3 [13],"8.75 upbm affinity estimate (log intensity, higher = more binding, comparable within an allelic series)"
same,binding signal,HOXC9 [6],"12.5 upbm affinity estimate (log intensity, higher = more binding, comparable within an allelic series)"
same,binding signal,HOXD13 [15],"11.9 upbm affinity estimate (log intensity, higher = more binding, comparable within an allelic series)"
same,binding signal,PAX4 [16],"11.1 upbm affinity estimate (log intensity, higher = more binding, comparable within an allelic series)"
same,binding signal,HOXD13 [8],"12 upbm affinity estimate (log intensity, higher = more binding, comparable within an allelic series)"
same,binding signal,HOXC9 [10],"11.1 upbm affinity estimate (log intensity, higher = more binding, comparable within an allelic series)"
same,binding signal,ALX3 [17],"9.77 upbm affinity estimate (log intensity, higher = more binding, comparable within an allelic series)"
same,binding signal,ALX3 [18],"8.79 upbm affinity estimate (log intensity, higher = more binding, comparable within an allelic series)"
TCCATTAA,binding signal,HOXB9 [1],"9.97 upbm affinity estimate (log intensity, higher = more binding, comparable within an allelic series)"
same,binding signal,HOXB9 [9],"11.5 upbm affinity estimate (log intensity, higher = more binding, comparable within an allelic series)"
CGGTTCCC,binding signal,HOXB9 [1],"8.58 upbm affinity estimate (log intensity, higher = more binding, comparable within an allelic series)"
same,binding signal,HOXB9 [4],"8.52 upbm affinity estimate (log intensity, higher = more binding, comparable within an allelic series)"
same,binding signal,HOXB9 [9],"8.49 upbm affinity estimate (log intensity, higher = more binding, comparable within an allelic series)"
GGCCCCCC,binding signal,HOXB9 [1],"8.33 upbm affinity estimate (log intensity, higher = more binding, comparable within an allelic series)"
same,binding signal,HOXB9 [4],"8.39 upbm affinity estimate (log intensity, higher = more binding, comparable within an allelic series)"
same,binding signal,HOXB9 [9],"8.36 upbm affinity estimate (log intensity, higher = more binding, comparable within an allelic series)"
ATCGATTA,binding signal,PAX4 [16],"11 upbm affinity estimate (log intensity, higher = more binding, comparable within an allelic series)"
CGGGCTAG,binding signal,HOXC9 [2],"9.53 upbm affinity estimate (log intensity, higher = more binding, comparable within an allelic series)"
same,binding signal,HOXC9 [5],"9.6 upbm affinity estimate (log intensity, higher = more binding, comparable within an allelic series)"
same,binding signal,HOXC9 [6],"9.51 upbm affinity estimate (log intensity, higher = more binding, comparable within an allelic series)"
same,binding signal,HOXD13 [15],"9.47 upbm affinity estimate (log intensity, higher = more binding, comparable within an allelic series)"
same,binding signal,HOXD13 [8],"9.73 upbm affinity estimate (log intensity, higher = more binding, comparable within an allelic series)"
same,binding signal,HOXC9 [10],"9.67 upbm affinity estimate (log intensity, higher = more binding, comparable within an allelic series)"
CGTGCCTC,binding signal,HOXB9 [1],"8.3 upbm affinity estimate (log intensity, higher = more binding, comparable within an allelic series)"
same,binding signal,HOXC10 [3],"10 upbm affinity estimate (log intensity, higher = more binding, comparable within an allelic series)"
same,binding signal,HOXB9 [4],"8.2 upbm affinity estimate (log intensity, higher = more binding, comparable within an allelic series)"
same,binding signal,HOXC10 [7],"9.99 upbm affinity estimate (log intensity, higher = more binding, comparable within an allelic series)"
same,binding signal,HOXB9 [9],"8.24 upbm affinity estimate (log intensity, higher = more binding, comparable within an allelic series)"
CCTCATTA,binding signal,PRRX1 [11],"10.7 upbm affinity estimate (log intensity, higher = more binding, comparable within an allelic series)"
same,binding signal,PRRX1 [12],"13.2 upbm affinity estimate (log intensity, higher = more binding, comparable within an allelic series)"
ACCATTAA,binding signal,HOXB9 [1],"10.1 upbm affinity estimate (log intensity, higher = more binding, comparable within an allelic series)"
same,binding signal,HOXC9 [2],"12.7 upbm affinity estimate (log intensity, higher = more binding, comparable within an allelic series)"
same,binding signal,HOXB9 [4],"11.8 upbm affinity estimate (log intensity, higher = more binding, comparable within an allelic series)"
same,binding signal,HOXC9 [5],"12.7 upbm affinity estimate (log intensity, higher = more binding, comparable within an allelic series)"
same,binding signal,HOXC9 [6],"12.6 upbm affinity estimate (log intensity, higher = more binding, comparable within an allelic series)"
same,binding signal,HOXC10 [7],"11.9 upbm affinity estimate (log intensity, higher = more binding, comparable within an allelic series)"
same,binding signal,HOXB9 [9],"11.6 upbm affinity estimate (log intensity, higher = more binding, comparable within an allelic series)"
same,binding signal,HOXC9 [10],"10.9 upbm affinity estimate (log intensity, higher = more binding, comparable within an allelic series)"
ATTAATCG,binding signal,PAX4 [14],"11.6 upbm affinity estimate (log intensity, higher = more binding, comparable within an allelic series)"
same,binding signal,PAX4 [16],"11.1 upbm affinity estimate (log intensity, higher = more binding, comparable within an allelic series)"
